Measurements published in PubChem BioAssay AID624167 (Sanford-Burnham Center for Chemical Genomics, 2012).

Assay: inhibition of PEG-3 promoter-driven reporter – cell-based, HeLa, luciferase, CREF/GAPDH counter-screen panel, dose response (AID 624167)
Conditions: CREF/GAPDH counter-screens; run 1, dose range 1, at 100 µM (top of the series)

Compared with `CS(=O)(=O)c1ccc(-c2sc3ccccc3c2C#CCCO)cc1`, `CS(=O)(=O)c1ccc(-c2cn3cc(C(=O)O)ccc3n2)cc1` is lower in inhibition: 90.1% for the first, 67.7% for the second.

Compared with `CN(C)c1c([N+](=O)[O-])cc(N2C(=O)C=CC2=O)cc1[N+](=O)[O-]`, `O=[N+]([O-])c1nn(-c2ccc3c(c2)OCCO3)n(O)c1=Nc1ccc(Cl)cc1` is lower in inhibition: 98.9% for the first, 78.7% for the second.

First: CC1CC(C)C(=O)C(C(CC2CC(=O)NC(=O)C2)OC(=O)CC(=O)c2ccccc2)C1 (stereo not drawn)
Second: Cc1cc(C)c(C)c(S(=O)(=O)N2CCN(C(=O)c3cc(=O)[nH]c4ccccc34)CC2)c1C
The inhibition of the first is higher: 88.4% for the first, 71.8% for the second.

First: CN(C)CC1CCC/C(=C\c2ccc(OC(=O)c3ccc(Cl)cc3)cc2)C1=O (stereo not drawn)
Second: O=C(O)c1ccc(N/N=C/c2ccc(OC(=O)c3cccc(Cl)c3)cc2)cc1
The inhibition of the first is lower: 76% for the first, 96.4% for the second.

First: CCc1ccc(/C=C2\SC(=S)N(CCCC(=O)Nc3cc(C)on3)C2=O)cc1
Second: COc1ccc(/C=C2\SC(=S)N(CCCC(=O)NNC(=O)c3ccccc3O)C2=O)cc1
The inhibition of the first is higher: 75.9% for the first, 15% for the second.

Going from `CN(O)C(=S)c1ccccc1` to `Cc1cc(C(=O)Nc2cccc(C(=O)O)c2)oc1C`, the inhibition rises from 3.97% to 89.9%.

Going from `O=C(N/N=C\c1c(O)ccc2ccccc12)c1ccc(Cn2cccn2)o1` to `O=C(N/N=C\c1c(O)ccc2ccccc12)c1cncc(Br)c1`, the inhibition rises from 34.1% to 65.3%.

First: COc1cc(CNCCCN2CCOCC2)cc(Br)c1OCc1ccc(Cl)cc1
Second: Oc1[nH]c2ccc(Br)cc2c1N=NC(=S)N1CCOCC1
The inhibition of the first is higher: 99.6% for the first, 75.3% for the second.

Compared with `Cc1cc(Br)ccc1NC(=O)CNC(=O)Cn1ncc(Cl)c(Cl)c1=O`, `Cc1cccc(OCC(=O)NCC(=O)N/N=C/c2cc(Br)cc(Br)c2O)c1` is lower in inhibition: 98.5% for the first, 67.3% for the second.

First: CCCCC(=O)NC(c1ccc(OC)cc1)c1ccc2cccnc2c1O (stereo not drawn)
Second: CCCC(=O)NC(c1ccccc1)c1ccc2cccnc2c1O (stereo not drawn)
The inhibition of the first is lower: 21.2% for the first, 26.9% for the second.

First: O=C(Nc1ccccc1C(=O)Nc1nnc(C(F)(F)F)s1)c1ccccc1
Second: COc1ccccc1Nc1nc(-c2sc(NC(=O)c3ccco3)nc2C)cs1
The inhibition of the first is higher: 60.8% for the first, 18% for the second.

Going from `C=C1CC2(OC1=O)c1ccccc1CCc1ccccc12` to `CCOC(=O)c1c(SCCN2CCCCC2)n(-c2ccccc2)c(=S)n(-c2ccccc2)c1=O`, the inhibition falls from 100% to 97%.

First: Cc1nc(C)c(C(=O)N/N=C/c2cc(Br)ccc2O)s1
Second: C=CCc1cccc(/C=N/NC(=O)C(C)Nc2cccc(C)c2)c1O (stereo not drawn)
The inhibition of the first is lower: -7.82% for the first, 29% for the second.

First: CCc1ccn2cc(-c3ccc4c(c3)OCO4)nc2c1
Second: CCSc1nc2ccccc2n1C(=O)/C=C\c1ccc(OC)c(OC)c1
The inhibition of the first is higher: 92.7% for the first, 77.4% for the second.

First: CCCCCCCNC(=O)C1(CC2CC(c3cccc(Br)c3)=NO2)CCNCC1 (stereo not drawn)
Second: O=c1c2ccccc2sc2nc(CCl)nn12
The inhibition of the first is lower: 95% for the first, 100% for the second.

Going from `Cc1ccc(-n2c(N)c(C(=O)Nc3c(C)n(C)n(-c4ccccc4)c3=O)c3nc4ccccc4nc32)cc1` to `COc1cc(Nc2c3ccccc3nc3ccccc23)cc(OC)c1OC`, the inhibition rises from 77.5% to 95.9%.

Work on `CN(C)S(=O)(=O)c1ccc(-c2csc(N/N=C/c3ccc(O)cc3)n2)cc1` yielded an inhibition of 91.3%.
